Measured values from PubChem BioAssay.
Results filed as inconclusive are left out. Active and inactive are the calls of the source.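 The calls were made as follows, unless noted: active = binding below the plate cutoff, the plate median minus 3 SD, with a reading above zero; inconclusive = below the plate cutoff but reading exactly zero; inactive = the rest.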

Assays:
[1] = yeast TOR pathway RPL19A-GFP modulators, primary screen, cell-based, S. cerevisiae, multiplex flow cytometry (AID 1862; in the data active = percent of DMSO control GFP below about 86%;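 also: lower values mimic rapamycin by blocking the RPL19A rise seen in DMSO cells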); conditions: S. cerevisiae RPL19A-GFP strain, flow cytometry fluorescence, 3 h; at 10 µM; stronger effect = lower value
[2] = modulators of MEP2-GFP levels in yeast, primary screen, S. cerevisiae, multiplex flow cytometry (AID 1867;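 active = GFP response, as percent of the DMSO control, above the screen-wide mean plus 3 SD, about 139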;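 also: median GFP channel fluorescence of barcode-gated MEP2-GFP cells measured by flow cytometry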); conditions: S. cerevisiae MEP2-GFP strain, 3 h, at 10 µM, stronger effect = higher value, 100% means same as DMSO wells
[3] = modulators of CIT2-GFP expression in yeast, primary screen, S. cerevisiae, GFP fusion, multiplex flow cytometry (AID 1870;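 active = percent response above a set limit, the screen-wide mean plus 3 SD, cut at about 130% in these data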;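 also: barcoded CIT2-GFP strain pooled with four other GFP strains with rapamycin as positive control; median GFP fluorescence per well over plate mean of DMSO wells so 100% = DMSO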); conditions: 3 h, at 10 µM, stronger effect = higher value
[4] = modulators of LAP4-GFP expression in yeast, primary screen, S. cerevisiae, multiplex flow cytometry (AID 1873;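 active = GFP signal, as percent of the solvent control, above the screen mean plus 3 SD, about 149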); conditions: 3 h, at 10 µM, stronger effect = higher value
[5] = modulators of AGP1-GFP expression in yeast TOR pathway, primary screen, cell-based, multiplex flow cytometry, S. cerevisiae (AID 1887;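 active = GFP signal above the screen-wide mean plus 3 SD, that is over about 124.5% of the solvent control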;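 also: AGP1-GFP fusion strain of S. cerevisiae within a five-strain barcoded multiplex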); conditions: 3 h, at 10 µM, stronger effect = higher value
[6] = inhibitors of CD8+ T cell-vesicle binding, pilot screen, LFA-1/ICAM-1 modulator project, MLPCN validation set, flow cytometry (AID 2523;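 active = response below a set limit, under 55% cells CD8-positive and vesicle-bound, and CD8 cells' 90th-percentile brightness under 279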;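 as to vesicle binding response: mean PE anti-B7-1 fluorescence of CD8+ cells relative to row control; 100% = QL9-loaded vesicles with DMSO vehicle in the same plate row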); conditions: 2C mouse CD8+ T cells, at 7 µM, stronger effect = lower value; double positive events: measured here: CD8+/vesicle+ event percentage
[7] = target: Integrin beta-1 (Homo sapiens) + Integrin alpha-4 (Homo sapiens) (UniProt P13612+P05556); experiment: inhibition of HUTS-21 binding to VLA-4, pilot screen, VLA-4 allosteric modulator project, U937 cells, HUTS-21 mAb, flow cytometry, validation set (AID 2674;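 active = inhibition above 50%, about 3 SD of the validation set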;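 also: antibody binding induced by the VLA-4 ligand LDV present at three times its Kd; 0% = LDV ligand with antibody and no compound and 100% = antibody without LDV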); conditions: HUTS-21 LIBS mAb binding, at 6.7 µM, stronger effect = higher value, binding induced by LDV ligand
[8] = superoxide lowering in aged yeast cells, pilot screen, validation compound set (AID 2706;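 active = superoxide response below 65% of plate, a cut near 3 SD across the whole screen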;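 also: yeast exposed to compound for one week at 30 degrees C before staining; 100% = mean of all compound wells on the same plate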); conditions: S. cerevisiae aging, superoxide DHE fluorescence; at 10 µM; stronger effect = lower value
[9] = target: Beta-adrenergic receptor kinase 1 (Homo sapiens) (UniProt P25098); experiment: GRK2 binders displacing RNA aptamer, biochemical, validation, human GRK2, bead flow cytometry (AID 488806;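 active = aptamer binding inhibition above 30%, about 3 SD of noise from non-fluorescent compounds; inactive = inhibition at or below 30%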); conditions: bead-bound GRK2, FAM-aptamer displacement, at 10 µM, stronger effect = higher value
[10] = target: Beta-2 adrenergic receptor (Homo sapiens) (UniProt P07550); experiment: beta2AR agonists driving receptor internalization, pilot screen, cell-based, FAP fluorogen, flow cytometry, validation set (AID 504459;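 active = percent response above 42, roughly 3 SD of non-fluorescent test compounds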;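 also: agonist-driven loss of surface beta2AR via internalization measured by FAP dye flow cytometry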); conditions: Am2.2-beta2AR cells, FAP surface receptor flow cytometry; at 10 µM; stronger effect = higher value
[11] = target: AP-2 complex subunit beta (Homo sapiens) (UniProt P63010); experiment: inhibitors of arrestin peptide binding to AP2, pilot screen, biochemical, validation set, GST-AP2 beads, flow cytometry (AID 504541;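 active = inhibition above 54%, about 3 SD of non-fluorescent compounds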;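 also: AP2 carries R879A mutation and is captured from E. coli lysate; bead-bound FITC arrestin peptide fluorescence measuring arrestin peptide binding to AP2; 0% = DMSO wells and 100% = excess unlabeled arrestin peptide control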); conditions: FITC arrestin peptide, at 10 µM, stronger effect = higher value, AP2 beta2 appendage fragment, R879A mutant
[12] = yeast V-ATPase proton transport modulators, S. cerevisiae, pHLuorin, HTS validation (AID 504600; in the data active = response above about 15%;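 also: plate controls were DMSO for no effect and reference compound for full effect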); conditions: S. cerevisiae pHLuorin cytosolic pH, at 10 µM, stronger effect = higher value
[13] = test system: anti-desmoglein-3 scFv antibody binding to human DSG3; experiment: inhibitors of anti-DSG3 scFv binding to DSG3, pilot screen, biochemical, validation compound set, bead-based, flow cytometry (AID 588368); conditions: Protein G beads, DSG3-Fc, scFv-GFP binding, at 10 µM, stronger effect = lower value;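 also: signal is the median channel fluorescence of bead-bound GFP antibody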
[14] = inhibitors of fungal efflux pumps CDR1, CDR2, MDR1, pilot screen, validation compound set, multiplex, phenotypic (AID 588506;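 active = efflux inhibition above 0.42, the validation set average plus 4 SD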;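 also: Nile Red retained in cells so higher fluorescence means more efflux inhibition; 0 = negative control wells and 1 = enniatin B 25 µM full block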); conditions: S. cerevisiae pump-expressing triplex, Nile Red efflux flow cytometry; at 10 µM; stronger effect = higher value; the pumps come from Candida albicans
[15] = target: ATP-binding cassette sub-family B member 6 (Homo sapiens) (UniProt Q9NP58); experiment: ABCB6 transporter inhibitors, pilot screen, K562-ABCB6 cells, flow cytometry, validation set (AID 588550;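 active = inhibition above the screen-wide mean plus 3 SD, about 51%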;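 also: 0% = DMSO wells and 100% = benzethonium chloride 70 µM positive control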); conditions: K562-ABCB6 porphyrin accumulation, 1 h, at 10 µM, stronger effect = higher value
[16] = promoters of myeloid differentiation in arrested cells, primary screen, cell-based, GFP/MAC1 double positive, flow cytometry, validation set (AID 588685;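 active = differentiation response of at least 50%, scaled between solvent and reference control, from cells with both markers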;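 also: compound exposure lasts four days before antibody staining and flow analysis; 0% = DMSO wells and 100% = 5 µM fulvestrant positive control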); conditions: ER-HoxA9 marrow cells, stronger effect = higher value, normalized: vehicle 0, fulvestrant 100

Sequence of Integrin beta-1 (Homo sapiens) + Integrin alpha-4 (Homo sapiens) (P05556 whole entry, looked up): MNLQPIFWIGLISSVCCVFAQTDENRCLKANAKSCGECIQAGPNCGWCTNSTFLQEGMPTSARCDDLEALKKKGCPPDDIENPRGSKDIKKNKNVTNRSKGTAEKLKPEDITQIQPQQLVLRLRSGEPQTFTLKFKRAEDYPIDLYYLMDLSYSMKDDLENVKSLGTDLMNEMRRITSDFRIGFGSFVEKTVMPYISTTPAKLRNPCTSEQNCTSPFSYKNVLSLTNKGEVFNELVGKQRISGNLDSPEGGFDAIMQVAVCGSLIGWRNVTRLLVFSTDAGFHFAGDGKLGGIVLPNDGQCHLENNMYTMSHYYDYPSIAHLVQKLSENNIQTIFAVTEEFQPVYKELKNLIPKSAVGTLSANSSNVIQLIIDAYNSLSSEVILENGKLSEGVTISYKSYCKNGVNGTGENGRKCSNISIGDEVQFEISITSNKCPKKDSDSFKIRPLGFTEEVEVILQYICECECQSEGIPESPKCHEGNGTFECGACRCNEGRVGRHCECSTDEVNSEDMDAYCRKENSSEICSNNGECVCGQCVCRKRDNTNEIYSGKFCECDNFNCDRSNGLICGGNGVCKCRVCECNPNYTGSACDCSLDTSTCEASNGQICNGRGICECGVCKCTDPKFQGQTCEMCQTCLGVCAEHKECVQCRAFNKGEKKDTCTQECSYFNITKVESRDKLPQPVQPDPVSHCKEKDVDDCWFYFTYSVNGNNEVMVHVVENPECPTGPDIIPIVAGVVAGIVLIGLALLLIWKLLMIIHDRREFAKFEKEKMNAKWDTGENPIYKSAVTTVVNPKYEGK
Sequence of Integrin beta-1 (Homo sapiens) + Integrin alpha-4 (Homo sapiens) (P13612 whole entry, looked up): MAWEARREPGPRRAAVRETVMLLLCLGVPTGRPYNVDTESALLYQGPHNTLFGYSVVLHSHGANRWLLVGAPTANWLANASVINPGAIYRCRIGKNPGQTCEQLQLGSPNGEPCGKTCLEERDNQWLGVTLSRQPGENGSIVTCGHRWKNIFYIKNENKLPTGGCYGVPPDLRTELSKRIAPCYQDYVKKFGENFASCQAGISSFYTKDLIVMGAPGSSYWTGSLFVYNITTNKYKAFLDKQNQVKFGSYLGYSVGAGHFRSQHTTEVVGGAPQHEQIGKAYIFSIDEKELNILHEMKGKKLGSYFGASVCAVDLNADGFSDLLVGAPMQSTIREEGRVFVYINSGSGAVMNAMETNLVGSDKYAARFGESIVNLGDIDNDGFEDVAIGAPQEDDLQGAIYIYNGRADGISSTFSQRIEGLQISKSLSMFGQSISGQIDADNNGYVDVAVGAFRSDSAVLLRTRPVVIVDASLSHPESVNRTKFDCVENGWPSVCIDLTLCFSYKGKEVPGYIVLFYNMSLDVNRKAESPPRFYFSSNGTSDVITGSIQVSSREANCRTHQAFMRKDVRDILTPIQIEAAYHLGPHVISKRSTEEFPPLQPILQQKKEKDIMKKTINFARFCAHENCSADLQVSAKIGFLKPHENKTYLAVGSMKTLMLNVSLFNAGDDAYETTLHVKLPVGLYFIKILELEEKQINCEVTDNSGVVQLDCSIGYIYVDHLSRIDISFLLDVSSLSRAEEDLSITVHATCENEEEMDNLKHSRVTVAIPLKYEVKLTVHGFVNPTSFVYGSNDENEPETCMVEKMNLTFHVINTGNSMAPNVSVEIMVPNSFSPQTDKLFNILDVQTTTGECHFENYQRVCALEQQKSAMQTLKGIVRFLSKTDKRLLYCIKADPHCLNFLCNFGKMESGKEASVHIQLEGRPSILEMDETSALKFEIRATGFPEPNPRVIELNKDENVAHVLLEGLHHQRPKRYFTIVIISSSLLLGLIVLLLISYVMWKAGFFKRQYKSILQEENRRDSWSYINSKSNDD
Sequence of AP-2 complex subunit beta (Homo sapiens) (P63010 whole entry, looked up, the tested form may be a part, one chain of several): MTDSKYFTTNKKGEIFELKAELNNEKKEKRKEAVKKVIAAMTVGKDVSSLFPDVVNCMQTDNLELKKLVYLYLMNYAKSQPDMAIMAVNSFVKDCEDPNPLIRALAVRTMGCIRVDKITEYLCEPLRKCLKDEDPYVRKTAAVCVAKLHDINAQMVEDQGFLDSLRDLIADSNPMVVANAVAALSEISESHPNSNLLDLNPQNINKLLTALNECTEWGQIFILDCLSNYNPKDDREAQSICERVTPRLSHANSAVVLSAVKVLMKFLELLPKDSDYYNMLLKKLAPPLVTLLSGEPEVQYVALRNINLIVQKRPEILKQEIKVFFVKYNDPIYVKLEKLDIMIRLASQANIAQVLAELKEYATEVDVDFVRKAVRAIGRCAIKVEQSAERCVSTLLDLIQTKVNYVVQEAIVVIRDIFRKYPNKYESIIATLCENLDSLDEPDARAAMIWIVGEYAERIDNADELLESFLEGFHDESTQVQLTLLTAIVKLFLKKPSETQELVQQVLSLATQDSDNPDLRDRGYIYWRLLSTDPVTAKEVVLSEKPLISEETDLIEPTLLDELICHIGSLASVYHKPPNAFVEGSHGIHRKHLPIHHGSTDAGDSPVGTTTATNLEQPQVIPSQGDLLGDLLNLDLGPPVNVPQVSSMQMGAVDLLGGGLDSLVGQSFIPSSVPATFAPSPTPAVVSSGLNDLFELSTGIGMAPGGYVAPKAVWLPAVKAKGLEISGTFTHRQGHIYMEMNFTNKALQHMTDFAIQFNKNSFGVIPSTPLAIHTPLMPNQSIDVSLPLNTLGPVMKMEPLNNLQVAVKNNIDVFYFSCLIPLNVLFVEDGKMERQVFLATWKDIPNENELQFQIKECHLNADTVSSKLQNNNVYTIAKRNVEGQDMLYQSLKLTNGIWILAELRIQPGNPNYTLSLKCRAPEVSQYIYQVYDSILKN
Sequence of Beta-adrenergic receptor kinase 1 (Homo sapiens) (P25098 whole entry, looked up): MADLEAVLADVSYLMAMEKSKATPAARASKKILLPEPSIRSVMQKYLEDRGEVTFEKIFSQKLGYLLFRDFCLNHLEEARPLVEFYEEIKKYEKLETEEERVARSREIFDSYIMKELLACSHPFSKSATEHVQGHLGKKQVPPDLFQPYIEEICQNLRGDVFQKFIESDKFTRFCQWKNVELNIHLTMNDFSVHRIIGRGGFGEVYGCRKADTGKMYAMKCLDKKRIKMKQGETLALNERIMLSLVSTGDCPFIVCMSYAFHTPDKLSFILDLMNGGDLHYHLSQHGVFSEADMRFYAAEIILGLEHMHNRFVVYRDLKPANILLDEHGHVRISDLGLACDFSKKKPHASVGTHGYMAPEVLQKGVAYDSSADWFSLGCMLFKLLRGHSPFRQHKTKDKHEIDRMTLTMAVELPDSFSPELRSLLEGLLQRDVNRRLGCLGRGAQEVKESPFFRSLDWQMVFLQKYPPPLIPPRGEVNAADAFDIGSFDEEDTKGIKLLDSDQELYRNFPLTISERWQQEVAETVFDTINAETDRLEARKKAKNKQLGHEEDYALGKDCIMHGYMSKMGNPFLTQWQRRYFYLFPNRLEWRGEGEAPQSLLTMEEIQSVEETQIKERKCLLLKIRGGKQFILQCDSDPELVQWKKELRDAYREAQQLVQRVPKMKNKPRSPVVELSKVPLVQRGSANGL
Sequence of Beta-2 adrenergic receptor (Homo sapiens) (P07550 whole entry, looked up): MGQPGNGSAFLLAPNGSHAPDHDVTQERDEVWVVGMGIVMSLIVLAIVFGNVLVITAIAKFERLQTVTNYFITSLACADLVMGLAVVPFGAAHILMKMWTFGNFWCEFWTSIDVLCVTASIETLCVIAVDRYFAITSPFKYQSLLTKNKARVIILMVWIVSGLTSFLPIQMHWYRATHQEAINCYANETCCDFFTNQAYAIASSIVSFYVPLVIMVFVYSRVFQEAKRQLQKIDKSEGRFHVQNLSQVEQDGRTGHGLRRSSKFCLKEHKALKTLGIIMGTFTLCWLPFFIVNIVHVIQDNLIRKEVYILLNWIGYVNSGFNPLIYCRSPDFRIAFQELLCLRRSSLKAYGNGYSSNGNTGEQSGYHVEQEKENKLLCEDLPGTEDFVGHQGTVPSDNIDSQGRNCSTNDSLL
Sequence of ATP-binding cassette sub-family B member 6 (Homo sapiens) (Q9NP58 whole entry, looked up): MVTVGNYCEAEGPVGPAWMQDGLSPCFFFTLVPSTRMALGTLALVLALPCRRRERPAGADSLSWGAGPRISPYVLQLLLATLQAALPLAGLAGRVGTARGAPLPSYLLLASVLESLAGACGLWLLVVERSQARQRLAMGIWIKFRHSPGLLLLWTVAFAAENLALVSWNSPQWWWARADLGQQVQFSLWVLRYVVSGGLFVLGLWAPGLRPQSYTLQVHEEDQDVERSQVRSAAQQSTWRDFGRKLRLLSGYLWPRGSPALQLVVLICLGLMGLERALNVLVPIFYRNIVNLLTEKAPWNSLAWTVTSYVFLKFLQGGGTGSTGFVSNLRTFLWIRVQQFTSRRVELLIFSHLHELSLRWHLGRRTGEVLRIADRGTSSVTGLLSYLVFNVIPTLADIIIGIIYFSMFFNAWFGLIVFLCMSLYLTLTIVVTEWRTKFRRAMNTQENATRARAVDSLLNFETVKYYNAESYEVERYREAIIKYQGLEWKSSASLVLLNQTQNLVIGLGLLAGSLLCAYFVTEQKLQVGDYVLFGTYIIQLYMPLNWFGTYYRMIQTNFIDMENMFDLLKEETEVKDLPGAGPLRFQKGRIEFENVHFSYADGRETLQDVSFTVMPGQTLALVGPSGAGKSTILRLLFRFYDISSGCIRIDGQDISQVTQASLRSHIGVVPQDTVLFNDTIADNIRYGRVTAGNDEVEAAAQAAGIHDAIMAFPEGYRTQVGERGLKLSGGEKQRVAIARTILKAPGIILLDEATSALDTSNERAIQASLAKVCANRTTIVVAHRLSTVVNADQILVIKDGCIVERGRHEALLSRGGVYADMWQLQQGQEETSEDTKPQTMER

SMILES | percent of DMSO control GFP [1] | GFP response vs DMSO [2] | percent response of DMSO control [3] | GFP response vs DMSO [4] | GFP response, % of DMSO [5] | double positive events [6] [%] | vesicle binding response [6] | inhibition [7] | superoxide response (% of plate) [8] | aptamer binding inhibition [9] | response [10] | inhibition [11] | response [12] | binding (% of control) [13] | efflux inhibition (fraction of control) [14] | inhibition [15] | differentiation response [16]
CC(=O)NC(Cc1c[nH]c2ccccc12)C(=O)N/N=C/c1ccccc1 (stereo not drawn) | 98.6% (inactive) | 108% (inactive) | 104% (inactive) | 99.1% (inactive) | 98.6% (inactive) | 62.8 | 200% (inactive) | -15.8% (inactive) | 98% (inactive) | -3% (inactive) | -1.6% (inactive) | 60.7% (active) | -13.1% (inactive) | 104% (inactive) | 0 (inactive) | -12% (inactive) | -3.11% (inactive)
CCO/C([O-])=N/c1c[n+](N2CCOCC2)no1 | 99.8% (inactive) | 97.7% (inactive) | 103% (inactive) | 110% (inactive) | 106% (inactive) | 64.1 | 237% (inactive) | -18.5% (inactive) | 115% (inactive) | -1% (inactive) | 9.37% (inactive) | -14.8% (inactive) | 0.46% (inactive) | 100% (inactive) | 0 (inactive) | -4% (inactive) | -0.18% (inactive)
COc1cc2c(cc1OC)C1(CCCC1)CNC2c1cccc([N+](=O)[O-])c1 (stereo not drawn) | 99.3% (inactive) | 103% (inactive) | 95.8% (inactive) | 109% (inactive) | 92.8% (inactive) | 54.7 | 235% (inactive) | -57.8% (inactive) | 99.7% (inactive) | -2% (inactive) | 23.6% (inactive) | -2.35% (inactive) | 35.2% (active) | 99.1% (inactive) | 0.05 (inactive) | 4% (inactive) | -8.8% (inactive)
Cc1nc2ccccc2n1CC(=O)NC1CCCC1 | 101% (inactive) | 95.6% (inactive) | 109% (inactive) | 92.6% (inactive) | 105% (inactive) | 60.6 | 118% (inactive) | -2.43% (inactive) | 84.9% (inactive) | -2% (inactive) | 7.07% (inactive) | -5.83% (inactive) | 0.83% (inactive) | 105% (inactive) | 0.115 (inactive) | -2% (inactive) | -8.96% (inactive)
COc1cccc(N2C(=O)CC(c3c[nH]c4ccccc34)C2=O)c1 (stereo not drawn) | 108% (inactive) | 103% (inactive) | 110% (inactive) | 106% (inactive) | 97.1% (inactive) | 61.9 | 159% (inactive) | -42.6% (inactive) | 95.3% (inactive) | 1% (inactive) | 12% (inactive) | 10% (inactive) | -0.64% (inactive) | 105% (inactive) | 0 (inactive) | -26% (inactive) | -13.3% (inactive)
Cc1cccc(OCC(=O)Nc2ccc(C(=O)NCC(C)C)cc2)c1 | 102% (inactive) | 102% (inactive) | 98.3% (inactive) | 110% (inactive) | 115% (inactive) | 62.1 | 156% (inactive) | 16.8% (inactive) | 97.4% (inactive) | 3% (inactive) | -25% (inactive) | -3.7% (inactive) | 0.58% (inactive) | 99.3% (inactive) | -0.09 (inactive) | 3% (inactive) | 32.5% (inactive)
CCC(=O)c1ccc(OCc2ccc(C(=O)OC)cc2)cc1 | 104% (inactive) | 104% (inactive) | 106% (inactive) | 112% (inactive) | 98.6% (inactive) | 54.8 | 127% (inactive) | 4.27% (inactive) | 90.3% (inactive) | -1% (inactive) | 4.9% (inactive) | 10.4% (inactive) | 23.8% (active) | 96.4% (inactive) | -0.045 (inactive) | 10% (inactive) | -23.6% (inactive)
Cc1ccc(C(=O)Nc2ccc(O)cc2C(=O)O)cc1C | 105% (inactive) | 99.6% (inactive) | 102% (inactive) | 75.2% (inactive) | 86.8% (inactive) | 58.8 | 274% (inactive) | 9.13% (inactive) | 103% (inactive) | 3% (inactive) | 51.5% (active) | -1.05% (inactive) | 1.04% (inactive) | 106% (inactive) | 0.05 (inactive) | -4% (inactive) | 5.6% (inactive)
Cc1cc(=O)oc2cc(OC(C)C(=O)NCC3CCCO3)ccc12 (stereo not drawn) | 101% (inactive) | 99.6% (inactive) | 104% (inactive) | 106% (inactive) | 102% (inactive) | 68.8 | 554% (inactive) | -14.1% (inactive) | 91.7% (inactive) | 3% (inactive) | -0.14% (inactive) | -3.92% (inactive) | 0.04% (inactive) | 96.8% (inactive) | -0.28 (inactive) | 5% (inactive) | -7.2% (inactive)
Cc1ccc2c(c1)C1(C(=O)N2)N2CCCC2C(C(=O)c2ccc3ccccc3c2)C12C(=O)Nc1ccccc12 (stereo not drawn) | 107% (inactive) | 93% (inactive) | 115% (inactive) | 89.4% (inactive) | 101% (inactive) | 60.9 | 224% (inactive) | -8.75% (inactive) | 94.8% (inactive) | 1% (inactive) | 3.54% (inactive) | -0.28% (inactive) | 2.26% (inactive) | 97.2% (inactive) | 0.24 (inactive) | -11% (inactive) | -0.73% (inactive)
CC(=O)Oc1ccc2c(=O)c(Oc3ccccc3[N+](=O)[O-])coc2c1 | 99.8% (inactive) | 131% (inactive) | 111% (inactive) | 78.7% (inactive) | 95.6% (inactive) | 60.6 | 188% (inactive) | -0.33% (inactive) | 121% (inactive) | 3% (inactive) | -4.04% (inactive) | -1.47% (inactive) | 0.8% (inactive) | 101% (inactive) | -0.06 (inactive) | -4% (inactive) | 0% (inactive)
O[C@H]1COC2C1OC[C@@H]2O (stereo partly drawn) | 99% (inactive) | 107% (inactive) | 102% (inactive) | 115% (inactive) | 118% (inactive) | 58.3 | 204% (inactive) | 1.44% (inactive) | 87.6% (inactive) | 0% (inactive) | -28.6% (inactive) | 3.72% (inactive) | 1.96% (inactive) | 104% (inactive) | 0 (inactive) | 2% (inactive) | -4.99% (inactive)
CC(C)Oc1cccc(C(=O)N2CCCC2)c1 | 102% (inactive) | 106% (inactive) | 94.2% (inactive) | 99.9% (inactive) | 100% (inactive) | 64.7 | 221% (inactive) | -4.6% (inactive) | 101% (inactive) | 0% (inactive) | -9.83% (inactive) | -4.57% (inactive) | 1.82% (inactive) | 93.2% (inactive) | 0.14 (inactive) | -4% (inactive) | 9.04% (inactive)
O=C1C(Cc2ccccc2)NC(=S)N1c1ccccc1 (stereo not drawn) | 96.1% (inactive) | 105% (inactive) | 92% (inactive) | 115% (inactive) | 99.4% (inactive) | 60.7 | 179% (inactive) | -14.1% (inactive) | 98.2% (inactive) | 5% (inactive) | -16.9% (inactive) | -7.42% (inactive) | 13.2% (inactive) | 98.7% (inactive) | -0.24 (inactive) | 9% (inactive) | -28% (inactive)
Cc1ccc(/C=N/Nc2nc(C(C)(C)C)cs2)o1 | 103% (inactive) | 106% (inactive) | 95.8% (inactive) | 98.2% (inactive) | 97.8% (inactive) | 69.4 | 302% (inactive) | 17.3% (inactive) | 80.8% (inactive) | 5% (inactive) | 4.35% (inactive) | -1.54% (inactive) | 6.19% (inactive) | 102% (inactive) | 0.51 (active) | 114% (active) | 7.2% (inactive)
Cc1ccccc1C(=O)NCC(=O)O | 103% (inactive) | 107% (inactive) | 103% (inactive) | 93.7% (inactive) | 105% (inactive) | 61.4 | 130% (inactive) | 0.25% (inactive) | 102% (inactive) | 5% (inactive) | 2.69% (inactive) | -5.73% (inactive) | 109% (active) | 103% (inactive) | 0.31 (inactive) | -7% (inactive) | -13.3% (inactive)
O=C(O)CCCc1ccccc1 | 104% (inactive) | 96.2% (inactive) | 115% (inactive) | 76.9% (inactive) | 99.7% (inactive) | 61.7 | 264% (inactive) | -4.6% (inactive) | 107% (inactive) | 5% (inactive) | -7.69% (inactive) | -6% (inactive) | 2.2% (inactive) | 96.1% (inactive) | 0.02 (inactive) | 19% (inactive) | 0.24% (inactive)
COc1ccc(OC(C)C(=O)Nc2ccc([N+](=O)[O-])cc2)cc1 (stereo not drawn) | 102% (inactive) | 107% (inactive) | 99.7% (inactive) | 114% (inactive) | 97.5% (inactive) | 65.7 | 249% (inactive) | 0.25% (inactive) | 103% (inactive) | -3% (inactive) | 1.65% (inactive) | -7.72% (inactive) | 3.86% (inactive) | 103% (inactive) | -0.21 (inactive) | 5% (inactive) | 13% (inactive)
COc1ccc(CN(CCC(c2ccccc2)c2ccc(OC(C)C)cc2)C(=O)CCl)cc1OC (stereo not drawn) | 101% (inactive) | 98.3% (inactive) | 107% (inactive) | 98% (inactive) | 99.7% (inactive) | 65.9 | 249% (inactive) | -3.57% (inactive) | 94.5% (inactive) | 4% (inactive) | -6.05% (inactive) | -14.7% (inactive) | 0.92% (inactive) | 93% (inactive) | -0.2 (inactive) | 6% (inactive) | 13.9% (inactive)
